Test results reported in the supplement of paper PMC13094657.
± gives the standard deviation of the averaged measurements.
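Also: viability of the cells left after supernatant collection, read with Deep Blue dye added for 4 h, as absorbance at 570 nm minus 600 nm.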

These compounds were tested on MDA-MB-231 (assay: cell viability relative to vehicle unstimulated control (fraction); higher = more viable cells). Conditions: pre-treatment time: 18 h then 24 h IFNg/TNF.
`COc1ccc(SC)cc1` [4-methoxythioanisole] (compound dose: 10 uM) showed a cell viability of 0.965 ± 0.057.
Work on `C=C(C(=O)O)[C@@H]1CC[C@@H](C)[C@@H]2CCC(C)=C[C@@H]21` [Artemisic acid] (compound dose: 10 uM) yielded a cell viability of 0.828 ± 0.3.
`O=C(O)c1cncc(C(=O)O)c1` [3-5-pyridinedicarboxylic acid] (compound dose: 10 uM) was tested, and the cell viability was 1.04 ± 0.044.
With `C=C1CCC[C@]2(C)C=C3OC(=O)C(C)=C3C[C@@H]12` [Atractylenolide I] (compound dose: 10 uM) the cell viability was 0.983 ± 0.028.
`C[C@@H]1O[C@@H](O[C@H]2[C@H](O[C@H]3CC[C@]4(C)[C@H]5CC=C6[C@@H]7CC(C)(C)CC[C@]7(C(=O)O)CC[C@@]6(C)[C@]5(C)CC[C@H]4C3(C)C)OC[C@H](O[C@@H]3O[C@H](CO)[C@@H](O)[C@H](O)[C@H]3O)[C@@H]2O)[C@H](O)[C@H](O)[C@H]1O` [Hederacolchiside A1] (compound dose: 10 uM) gave a cell viability of 0.221 ± 0.013.
Compound `COc1ccc(-c2cc(=O)c3c(O)c(OC)c(O[C@@H]4O[C@H](CO[C@@H]5O[C@@H](C)[C@H](O)[C@@H](O)[C@H]5O)[C@@H](O)[C@H](O)[C@H]4O)cc3o2)cc1` [Pectolinarin] (compound dose: 10 uM) has a cell viability of 0.833 ± 0.26.
Work on `O[C@H]1[C@H]2c3cc4c(cc3CN3CC[C@H](C[C@@H]1O)[C@H]23)OCO4` [Dihydrolycorine] (compound dose: 10 uM) yielded a cell viability of 0.961 ± 0.041.
Work on `COc1cc2c(cc1O)C(Cc1ccc(O)cc1)[N+](C)(C)CC2` (stereo unspecified) [Magnocurarine] (compound dose: 10 uM) yielded a cell viability of 1.02 ± 0.014.
Work on `CC(=O)O[C@H]1CC/C(C)=C/CC/C(C)=C/C[C@]2(C(C)C)CC[C@@]1(C)O2` [Incensole Acetate] (compound dose: 10 uM) yielded a cell viability of 1.11 ± 0.01.
`C=C[C@@]1(C)CC(=O)[C@]2(O)[C@@]3(C)[C@@H](O)CCC(C)(C)[C@@H]3[C@H](O)[C@H](OC(C)=O)[C@@]2(C)O1` [Forskolin] (compound dose: 10 uM) showed a cell viability of 0.785 ± 0.079.
`C/C=C(/C)C(=O)O[C@H]1[C@H](O)[C@]2(COC(C)=O)[C@H](O)C[C@]3(C)C(=CC[C@@H]4[C@@]5(C)CC[C@H](O[C@@H]6O[C@H](C(=O)O)[C@@H](O[C@@H]7O[C@H](CO)[C@@H](O)[C@H](O)[C@H]7O)[C@H](O)[C@H]6O[C@@H]6O[C@H](CO)[C@@H](O)[C@H](O)[C@H]6O)[C@](C)(CO)[C@@H]5CC[C@]43C)[C@@H]2CC1(C)C` [Isoescin IB] (compound dose: 10 uM) showed a cell viability of 1.08 ± 0.074.
For `C=C(C)[C@@H]1CC[C@]2(C(=O)O)CC[C@]3(C)[C@H](CC[C@@H]4[C@@]5(C)CC[C@H](OC(=O)CC(C)(C)C(=O)O)C(C)(C)[C@@H]5CC[C@]43C)[C@@H]12` [Bevirimat] (compound dose: 10 uM), the cell viability was 1.018 ± 0.0069.
`CC(=O)O[C@]12CCC(C)=CC[C@]13CC[C@H]2[C@@](C)(/C=C/C=C(\C)C(=O)O)OC3=O` [Pseudolaric Acid  A] (compound dose: 10 uM) was tested, and the cell viability was 0.834 ± 0.11.
Compound `C[C@@H]1C[C@@H]2O[C@@]3(O[C@@H]2C(C)(C)O)[C@H](O)[C@@]2(C)[C@@H]4CC[C@H]5C(C)(C)[C@@H](O)CC[C@@]56C[C@@]46CC[C@]2(C)[C@@H]13` [Cimigenol] (compound dose: 10 uM) has a cell viability of 1.03 ± 0.066.
Compound `C/C1=C\CC/C(C)=C/C2C(CC/C(C)=C/CC1)C2(C)C` (stereo unspecified) [Casbene] (compound dose: 10 uM) has a cell viability of 1.11 ± 0.042.
Work on `COc1ccc2cc1Oc1ccc(cc1)C[C@H]1c3cc(c(OC)cc3CCN1C)Oc1c(OC)c(OC)cc3c1[C@H](C2)N(C)CC3` [Tetrandrine] (compound dose: 10 uM) yielded a cell viability of 1.047 ± 0.0084.
Compound `C[C@H]1[C@H](C)CC[C@]2(C(=O)O)CC[C@]3(C)C(=CC[C@@H]4[C@@]5(C)C[C@@H](O)[C@H](O)[C@@](C)(CO)[C@@H]5[C@H](O)C[C@]43C)[C@H]12` [Madecassic acid] (compound dose: 10 uM) has a cell viability of 0.899 ± 0.14.
For `COC(=O)C1=CO[C@@H](O[C@@H]2O[C@H](CO)[C@@H](O)[C@H](O)[C@H]2O)[C@@H]2[C@@H](C)CC(=O)[C@]12O` [Hastatoside] (compound dose: 10 uM), the cell viability was 0.981 ± 0.017.
For `C[C@@H]1O[C@@H](O[C@H]2[C@H](OC(=O)[C@]34CCC(C)(C)C[C@H]3C3=CC[C@@H]5[C@@]6(C)C[C@H](O)[C@H](O[C@@H]7O[C@H](CO)[C@@H](O)[C@H](O[C@@H]8O[C@H](CO)[C@@H](O)[C@H](O)[C@H]8O)[C@H]7O)C(CO)(CO)[C@@H]6CC[C@@]5(C)[C@]3(C)C[C@H]4O)OC[C@H](O)[C@@H]2O)[C@H](O)[C@H](O)[C@H]1O[C@@H]1OC[C@@H](O)[C@H](O[C@@H]2OC[C@](O)(CO)[C@H]2O)[C@H]1O` [Platycodin D2] (compound dose: 10 uM), the cell viability was 0.7561 ± 0.0061.
`C[C@@H]1O[C@@H](O[C@H]2[C@H](O[C@H]3CC[C@@]4(C)[C@@H](CC[C@]5(C)[C@@H]4CC=C4[C@@H]6CC(C)(C)CC[C@]6(C(=O)O[C@@H]6O[C@H](CO[C@@H]7O[C@H](CO)[C@@H](O[C@@H]8O[C@@H](C)[C@H](O)[C@@H](O)[C@H]8O)[C@H](O)[C@H]7O)[C@@H](O)[C@H](O)[C@H]6O)CC[C@]45C)[C@]3(C)CO)OC[C@H](O)[C@@H]2O)[C@H](O)[C@H](O)[C@H]1O` [Hederacoside C] (compound dose: 10 uM) was tested, and the cell viability was 1.05 ± 0.024.
In the case of `C=C(C)[C@H]1CC=C(C)CC1` [(r)-(+)-limonene] (compound dose: 10 uM), the cell viability is reported as 0.986 ± 0.032.
